Tau fluor cs – counter-screen for tau fibril formation inhibitors; tau K18 P301L Alexa594 fluorescence, heparin fibrillization; Potency, µM (highest dose often 57.7 µM), inactives show top-dose activity change, negative = decrease; 280,000 tested, 0.93% active; AID 1463; also: nearly all actives have a fitted effect of over 55% in size
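Human tau K18 P301L (15 uM unlabeled, 0.24 uM Alexa 594-labeled) in 100 mM sodium acetate pH 7 with 20 uM heparin, 6 hr at 37 C. ThT 30 uM added, 1 hr ambient; Alexa 594 FP and total fluorescence read at 555/632 nm.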
Tau fibril ThT – inhibitors of human tau fibril formation, thioflavin T binding; recombinant tau K18 P301L, heparin-induced fibrillization, ThT fluorescence; Potency, µM (titrated, usually from 57.4 µM), for the others: top-dose activity, negative = inhibition, actives largely listed as inhibitors; 270,000 tested, 2.1% active; also: nearly all actives have a fitted effect of over 55% in size
Target sequence (P10636 561-689 P618L limits assumed): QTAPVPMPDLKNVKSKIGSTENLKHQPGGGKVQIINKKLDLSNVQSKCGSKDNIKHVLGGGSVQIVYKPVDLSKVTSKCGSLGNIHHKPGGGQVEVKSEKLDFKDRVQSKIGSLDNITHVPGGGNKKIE
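ThT emission at 510 nm, taken 1 hr after adding 30 uM dye, quantifies aggregates formed when 20 uM heparin acts on human tau K18 P301L for 6 hr at 37 C.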
TRb SRC2 PPI – TRbeta-SRC2 interaction inhibition; TRbeta-SRC2 peptide binding, fluorescence polarization; receptor liganded with 1 µM T3; Potency, µM (top dose mostly 106 µM), without a hit: at the highest dose activity change, negative = inhibition, usual class: inhibitors; 280,000 tested, 0.065% active;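 also: plate controls were bound peptide for no effect and peptide without receptor for full effect; nearly all actives have a fitted effect of over 50% in size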
Target sequence (P10828 whole entry, looked up): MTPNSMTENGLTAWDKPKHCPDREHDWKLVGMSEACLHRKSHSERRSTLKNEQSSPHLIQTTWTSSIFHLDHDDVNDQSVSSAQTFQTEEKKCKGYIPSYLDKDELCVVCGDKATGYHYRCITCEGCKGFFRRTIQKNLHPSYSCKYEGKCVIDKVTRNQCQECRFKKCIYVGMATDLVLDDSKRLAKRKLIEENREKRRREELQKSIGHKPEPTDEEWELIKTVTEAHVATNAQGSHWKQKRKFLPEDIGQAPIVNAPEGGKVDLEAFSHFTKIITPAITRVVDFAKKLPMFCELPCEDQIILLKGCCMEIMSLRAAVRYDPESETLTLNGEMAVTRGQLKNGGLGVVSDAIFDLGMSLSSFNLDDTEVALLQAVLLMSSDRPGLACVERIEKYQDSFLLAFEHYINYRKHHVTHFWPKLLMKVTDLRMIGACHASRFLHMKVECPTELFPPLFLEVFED
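Human TRb LBD (0.6 uM) plus Texas Red-labeled SRC2 peptide (20 nM), 1uM T3, 5% DMSO, 5 hr at ambient temperature. Decreased polarization (555/632 nm) flags inhibition; data normalized to free and bound peptide controls.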
TexasRed fluor – counter-screen for TRb-SRC2 inhibitors: fluorescence interference; Potency, µM (doses to about 106 µM), inactives show at the highest dose fluorescence change, negative = quenching; TRb/SRC2 Texas Red total fluorescence interference; 280,000 tested, 0.29% active; active = well fitted curve in either direction with a large enough effect; inconclusive = small, poorly fitted or top-dose-only effect
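Human TRb ligand-binding domain at 0.6 uM with 20 nM Texas Red SRC2 peptide in Tris buffer containing 1 uM T3 and 5% DMSO, incubated with compound 5 h at ambient temperature. Total fluorescence (555/632 nm) calculated as parallel + 2 × perpendicular.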
Tau fibril FP – blocks human tau fibril formation measured by polarization | AID 1468 | Potency, µM (top dose mostly 57.7 µM), for the others: top-dose activity, negative = inhibition, usual class: inhibitors | K18 P301L tau heparin fibrillization, Alexa594 FP, 6 h | 280,000 tested, 0.39% active; also: nearly all actives have a fitted effect of over 55% in size
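Human tau K18 […] P301L fragment, 15 uM unlabeled plus 0.24 uM Alexa 594-labeled tau (final), with compound and 20 uM heparin in 100 mM sodium acetate pH 7; 6 hr at 37 C, then Alexa 594 FP read.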
* hit, by the source's call; ? = inconclusive; / = not tested or not shown; ! = repeats disagree; [ ] = another dose, or the depositor's remark. Compounds with a hit are over-represented: about 3.1% of the library has one in this group of screens. Unless noted, calls follow the shape of the dose curve; as a rule, active = well fitted curve in the direction sought with a large enough effect; inconclusive = small, poorly fitted or top-dose-only effect, or another doubt; inactive = no such curve, though single readings can be large; an effect the other way counts as inactive or inconclusive. Unless noted, % is scaled to controls: 0 for no effect and ±100 for the full control effect; potency is read from the fitted curve at half-maximal effect.

SMILES | Tau fluor cs | Tau fibril ThT | TRb SRC2 PPI | TexasRed fluor | Tau fibril FP
COc1ccc(-c2ccoc2)cc1C1C2C=CCC(C)C2C(=O)N1Cc1ccccc1 (stereo unspecified) | / | / | -16% | 0% | /
O=C(Nc1cnc(N2CCC(N3CCCCC3)CC2)c(C(=O)O)c1)c1ccc(Br)cc1 | 2% | -9% | 4% | -30% | 2%
CCOc1ccc(NC(=O)c2cc(=O)c3ccc(C)c(C)c3o2)cc1 | -10% | ? | 3% | -19% | -9%
CCOC(=O)/C(C#N)=C/C=C1\C=Cc2ccccc2N1CC | -30% | 1.6µM* | -2% | 0% | -10%
COc1ccccc1-c1cn[nH]c1-c1ccc(OCc2ccccc2)cc1O | 11µM*[quencher] | -13% | 5% | 3% | ?
CCCc1cnc2c(c1SCC(=O)N(C)c1ccccc1)c(=O)n(C)c(=O)n2C | -8% | -12% | -6% | -2% | -10%
O=C(/C=C/c1ccc(OCc2ccccc2)c(OCc2ccccc2)c1)c1cccnc1 | -4% | 4% | -12% | 1122µM*[quencher] | -8%
Cc1csc(NC(=O)c2sc3nc(-c4cccs4)ccc3c2N)n1 | ? | 7.9µM* | -19% | -5% | 13%
CCCN(CCC)c1cc(C)nc2nc(-c3ccc(C(C)(C)C)cc3)nn12 | -12% | ? | -2% | -2% | -1%
Cc1ccc(Cl)cc1NC(=O)CSC(N)=O | -18% | 32µM* | -2% | -1% | ?
CCNc1nc(N)nc(Cl)n1 | / | / | -4%[201 µM] | -5%[201 µM] | /
Cc1cc(N2CCN(C)CC2)nc2ccc(NC(=O)c3cccnc3Cl)cc12 | -17% | ? | -3% | -4% | -5%
Cc1cc(C)nc(NS(=O)(=O)c2ccc(NC(=O)c3cccs3)cc2)n1 | -7% | -2% | 8% | -1% | 1%
C=CCOCC/C=C1/c2ccccc2C(OC)C1C (stereo unspecified) | -11%[11.6 µM] | -7%[11.5 µM] | 7%[11.2 µM] | 2%[11.2 µM] | 1%[11.6 µM]
CCc1cc2c3c(c1)C1(C(=O)N3C(C)(C)C=C2C)C(C#N)=C(N)Oc2[nH]c(=O)[nH]c(=O)c21 (stereo unspecified) | ? | 14µM* | 2% | -3% | ?
COc1ccc(N2CCN(c3ncnc4nc[nH]c34)CC2)cc1 | -24% | 18µM* | -3% | -1% | 11%
Cc1c(NC(=O)/C(C#N)=C/c2ccc(-c3cccc(Cl)c3)o2)c(=O)n(-c2ccccc2)n1C | -7% | 13µM* | 6% | -1% | 8%
Brc1ccc2[nH]c3c(N4CCc5ccccc5C4)ncnc3c2c1 | 11µM*[quencher] | -16% | 12% | 1% | 10%
Cc1ccc(CNC(=O)c2c(-c3ccccc3F)noc2C)o1 | 0% | 2% | -3% | -1% | -4%
COC(=O)C1=NOC2(C=C(Br)C(OC)=C(Br)C2=O)C1 (stereo unspecified) | -23%[11.6 µM] | 4µM* | 6%[11.2 µM] | -1%[11.2 µM] | ?
O=C(Nc1ccc(F)c(Cl)c1)C1CCN(S(=O)(=O)c2ccc3[nH]c(=O)ccc3c2)CC1 | -27% | -1% | 3% | 1% | -14%
Cc1cccc(N2CCC(N3CCN(C4CCCCC4)C(CCO)C3)CC2)c1C (stereo unspecified) | -39% | 10µM* | -5% | -15% | -57%
C=CCSc1nc2ccccc2n1C(=O)/C=C/c1cc(OC)c(OC)c(OC)c1 | -17% | 25µM* | -6% | 3% | 22µM*
O=C(O)c1ccccc1C(=O)Nc1ccc(-n2ccc(C(F)(F)F)n2)cc1 | -6% | -3% | -2% | -2% | 2%
O=C1NN(c2ccccc2)C(=O)/C1=C/c1ccc(Sc2ccc(Cl)cc2)o1 | ? | 11µM* | 2% | -1% | -17%
SMILES | Tau fluor cs | Tau fibril ThT | TRb SRC2 PPI | TexasRed fluor | Tau fibril FP
Cc1ccccc1-c1cc(-n2ccnc2)ncn1 | -14% | ? | 0% | -3% | -3%
COCCOC(=O)C1=C(C)NC2(O)c3ccccc3C(=O)C12O (stereo unspecified) | -14% | 11µM* | -2% | -2% | ?
COc1cccc2cc(-c3ccnc(=S)[nH]3)oc12 | -19% | 28µM* | 1% | -2% | ?
COc1cc(N/N=C(\C)c2ccc(O)c(C)c2)nc(-c2ccccc2)n1 | 8.9µM*[quencher] | ? | 3% | -1% | ?
O=C(NNc1ccc(Cl)cc1)c1c(F)cccc1Cl | -12% | -11% | -8% | -2% | 4%
CC(C)(C)c1cc(NCc2ccccn2)n2ncc(-c3ccccc3)c2n1 | 10µM*[quencher] | ? | 3% | 1% | 11%
CCN1CCN(Cc2c(O)ccc3oc(C)c(C(=O)Nc4cccc(Cl)c4C)c23)CC1 | -7% | -4% | -5% | ? | -5%
Cc1ccc2[nH]c(O)c(N=NC(N)=S)c2c1 | -10% | ? | -2% | -11% | -2%
O=C(c1cnc2n(c1=O)CCS2)N1CCc2ccccc21 | 3% | 13% | 0% | -5% | 8%
CCCCCCCC(=O)NNC(=O)Cc1ccccc1 | 5% | 4% | -23% | 2% | 4%
CCN1C(=O)/C(=C\C=C2/C=CC=CN2CC)SC1=S | -22% | 14µM* | 12% | 6% | ?
Cc1ccc(-n2nnnc2C(Cl)(Cl)c2nnnn2-c2ccc(C)cc2)cc1 | -19% | 8.9µM* | -2% | 0% | 16µM*
O=c1c2c3c(sc2[nH]c(=S)n1Cc1ccco1)CCC3 | -16% | ? | 2% | -4% | -13%
O=C1/C(=C/c2ccco2)SC(=S)N1C1CCS(=O)(=O)C1 (stereo unspecified) | ? | 28µM* | 4% | 2% | ?
CCOc1ccc(-c2c(C)nn3c(C)c(C(=O)NCc4ccc(Cl)cc4)cnc23)cc1OCC | -16% | -9% | -11% | 251µM*[quencher] | 2%
OC[C@@H]1[C@@H](c2ccccc2)C(c2ccc(F)cc2)=NN1c1ccccc1 | 10µM*[quencher] | ? | 11% | 1% | ?

Source: PubChem
